The entries come from a sample that favours hits as a whole.
U2OS ROS induce: ROS inducers in U2OS cancer cells, primary screen, cell-based, H2DCF-DA fluorescence; U2OS ROS induction; 2% of 46,000 active; AID 624156, 2012; ROS induction (% of piperlongumine), % at 10 µM; in the data active = ROS induction above about 79%, passing the limit was not always enough
Each line names hits and unclear results; the compound was inactive in the other large screens.

COc1ccc(S(=O)(=O)N2CCCC(C(=O)Nc3ccc4c(c3)OCCO4)C2)cc1Cl (stereo unspecified)	none
CC(=O)OC/C(=C\COc1cc(=O)oc2cccc(C)c12)CCC=C(C)C	U2OS ROS induce 110
O=C(O)c1ccc(CNC(=O)c2ccc(NC(=O)c3ccco3)cc2)cc1	U2OS ROS induce 98.7
C[C@@H]1CN([C@H](C)CO)C(=O)c2cccc(NS(=O)(=O)c3ccccc3)c2O[C@@H]1CN(C)Cc1ccc(Cl)c(Cl)c1	none
Cc1ccc(C(=O)N/C(=C\c2cn(-c3ccccc3)nc2-c2ccccc2)C(=O)O)cc1	none
CC1(C)OC2C(CO)OC(n3cnc4c(=O)[nH]cnc43)C2O1 (stereo unspecified)	none
CC(=O)OCCCNC(=O)c1cc2ccccc2oc1=O	none
CCn1c(C)nc2c(=O)oc3ccccc3c21	none
CN1C2=C(C(=O)CC(C)(C)C2)C(c2ccccc2OCC(=O)Nc2ccc(F)cc2)C2=C1CC(C)(C)CC2=O	U2OS ROS induce 134.2
Cc1ccc(S(=O)(=O)Nc2ccc3c(c2)C(=O)N([C@H](C)CO)C[C@H](C)[C@@H](CN(C)C(=O)Nc2ccc(C(F)(F)F)cc2)OCCCC[C@@H](C)O3)cc1	none
O=C1O[C@H](c2ccccc2)[C@H](c2ccccc2)N2[C@H]1[C@@H](C(=O)O)[C@]1(C(=O)Nc3ccccc31)[C@H]2c1ccc(OCCO)cc1	none
C[C@H]1CN([C@@H](C)CO)C(=O)c2cc(NC(=O)C3CC3)ccc2O[C@@H]1CN(C)C(=O)Nc1ccc(F)cc1	none
Cc1ccccc1NC(=O)c1cnn2c(C(F)(F)F)cc(-c3ccco3)nc12	none
COC(=O)c1ccccc1NC(=O)CCn1cccc1	none
CCn1c(SCC(=O)Nc2cc(C)ccc2OC)nnc1-c1ccccc1F	none
CC/C=C\CC1C(=O)C=C/C1=C/CCCCCCC(=O)O (stereo unspecified)	none
CCCCS(=O)CSc1nc(-c2cccs2)cc(-c2ccccc2)c1C#N (stereo unspecified)	none
COC(=O)C(CC#Cc1ccc2c(c1)[C@]1(C(=O)N2)[C@H](c2ccccc2OCCO)N2[C@H](c3ccccc3)[C@H](c3ccccc3)OC(=O)[C@H]2[C@@H]1C(=O)N1CCN(c2ncccn2)CC1)C(=O)OC	U2OS ROS induce 99.0
O=C1O[C@@H](c2ccccc2)[C@@H](c2ccccc2)N2[C@@H](c3ccc(OCCO)cc3)[C@]3(C(=O)Nc4ccccc43)[C@@H](C(=O)N3CCN(c4ncccn4)CC3)[C@H]12	U2OS ROS induce 96.5
C[C@H]1CN([C@@H](C)CO)C(=O)c2cc(NC(=O)Nc3ccc4c(c3)OCO4)ccc2O[C@@H]1CN(C)Cc1ccccc1	none
C[C@H]1CN([C@@H](C)CO)C(=O)c2cc(NC(=O)Nc3ccc(F)cc3)ccc2O[C@H]1CN(C)S(=O)(=O)c1cn(C)cn1	none
CC(C)c1cc(NC(C)c2ccccc2)n2c(nc3ccccc32)c1C#N (stereo unspecified)	U2OS ROS induce 257
C[C@@H]1CN([C@@H](C)CO)C(=O)c2cccc(NS(=O)(=O)c3cccs3)c2O[C@@H]1CN(C)Cc1ccc(-c2ccccc2)cc1	none
COc1ccc(NC(=O)Nc2ccc3c(c2)C(=O)N([C@H](C)CO)C[C@H](C)[C@H](CN(C)C(=O)Nc2ccccc2)OCCCC[C@@H](C)O3)cc1	none
COc1ccc(S(=O)(=O)Nc2cccc3c2O[C@@H](CN(C)CC2CCCCC2)[C@H](C)CN([C@H](C)CO)C3=O)cc1	none
COc1ccc(S(=O)(=O)Nc2cccc3c2O[C@H](CN(C)Cc2ccc(Cl)c(Cl)c2)[C@H](C)CN([C@@H](C)CO)C3=O)cc1	U2OS ROS induce 84.4
CC(=O)Nc1ccc(C(=O)Nc2cccc(NC(=O)c3ccco3)c2)cc1	none
C[C@H](CO)N1C[C@H](C)[C@H](CN(C)Cc2ccc(Cl)c(Cl)c2)Oc2ccc(NC(=O)Cc3cn(C)c4ccccc34)cc2C1=O	none
O=C(O)CCCC(=O)Nc1ccc(N2CCOCC2)c(C(=O)O)c1	none
Cc1ccc(C(=O)N2CCCCC2)cc1	none
C[C@@H]1CN([C@H](C)CO)C(=O)CCCn2cc(nn2)CO[C@H]1CN(C)S(=O)(=O)c1ccccc1	none
COc1ccc(CN(C)C[C@@H]2Oc3ccc(NC(=O)Cc4cn(C)c5ccccc45)cc3C(=O)N([C@@H](C)CO)C[C@H]2C)cc1	none
COCc1cc(=O)n2[nH]c(Nc3cc(Cl)ccc3C)nc2n1	none
COc1ccc(S(=O)(=O)Nc2cccc3c2O[C@@H](CN(C)C(=O)Nc2c(C)noc2C)[C@H](C)CN([C@H](C)CO)C3=O)cc1	none
C[C@@H]1CN([C@@H](C)CO)C(=O)Cc2cc(NS(=O)(=O)c3cccs3)ccc2O[C@@H]1CN(C)S(=O)(=O)c1cccs1	none
COC(=O)Nc1ncc(CN2CCC(C)CC2)s1	none
C[C@@H]1CN([C@H](C)CO)C(=O)c2cc(NS(=O)(=O)c3ccc(Cl)cc3)ccc2O[C@@H]1CN(C)S(=O)(=O)c1cccs1	none
COCCOC(=O)N1C(=O)[C@@]2(c3cc(C#CCCO)ccc31)[C@H](C(=O)N1CCN(c3ncccn3)CC1)[C@H]1C(=O)O[C@H](c3ccccc3)[C@H](c3ccccc3)N1[C@@H]2c1ccccc1OCCO	U2OS ROS induce 166
